Screens: PubChem, National Center for Advancing Translational Sciences (NCATS)
TDP1 inh = inhibitors of human tyrosyl-DNA phosphodiesterase TDP1 | Q9NUW8 | recombinant TDP1, AlphaScreen DNA substrate cleavage | Potency, µM (titrated, usually from 130 µM), inactives show top-dose activity change, negative = inhibition, most hits filed as inhibitors | 350,000 tested, 0.28% active | AID 485290; further: on the % scale 0 is the no-effect control and ±100 the full control effect; nearly all actives have a fitted effect of over 40% in size
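Recombinant E. coli-expressed Tdp1 (1 nM) preincubated with compound 15 min at RT, then 5'-biotin/3'-phosphotyrosine-FITC DNA substrate (15 nM) added for 5 min. AlphaScreen beads (10 ug/ml) added, 10 min RT; tyrosine-FITC cleavage read as signal loss.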
Tb PFK inh = blocks T. brucei phosphofructokinase; O15648; T. brucei PFK, ADP-Glo luminescence; Potency, µM (titrated, usually from 57.5 µM), for inactives: top-dose activity, negative = inhibition, hits mostly inhibitors; 330,000 tested, 0.17% active;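 further: 0% = uninhibited 1x PFK enzyme wells and -100% = no-enzyme wells; nearly all actives have a fitted effect of over 60% in size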
Target sequence (O15648 whole entry, looked up): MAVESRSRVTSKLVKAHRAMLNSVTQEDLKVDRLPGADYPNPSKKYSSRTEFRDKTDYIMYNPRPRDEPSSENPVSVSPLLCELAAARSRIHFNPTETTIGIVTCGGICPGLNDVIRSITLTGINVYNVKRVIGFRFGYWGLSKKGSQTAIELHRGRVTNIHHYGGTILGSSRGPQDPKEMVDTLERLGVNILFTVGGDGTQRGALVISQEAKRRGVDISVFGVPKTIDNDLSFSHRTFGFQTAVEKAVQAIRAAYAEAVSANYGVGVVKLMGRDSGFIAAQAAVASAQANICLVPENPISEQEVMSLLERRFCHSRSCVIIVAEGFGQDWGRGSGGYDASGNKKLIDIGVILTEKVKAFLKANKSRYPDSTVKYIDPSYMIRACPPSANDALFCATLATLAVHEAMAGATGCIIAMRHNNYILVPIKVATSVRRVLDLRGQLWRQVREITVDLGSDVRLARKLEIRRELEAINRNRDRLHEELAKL
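PFK 1.25 nM, F6P 0.5 mM, ATP 0.1 mM, 0.1 M TEA pH 8.0, 5 mM MgCl2, 0.01% Tween20, 0.1% BSA; 45 min RT. ADP-Glo readout. qHTS titration up to 57 uM; curves fitted, compounds curve-classed.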
S-ASM inh = blocks human secretory acid sphingomyelinase; P17405; placental ASM, HMU-PC fluorogenic substrate, 60 min; Potency, µM (top dose mostly 57.5 µM), for inactives: at the highest dose activity change, negative = inhibition, usual class: inhibitors; 340,000 tested, 0.006% active
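Human placenta-derived ASM enzyme was preincubated with compound for 10 minutes at room temperature, then given fluorogenic substrate HMU-PC0 (9 uM final) for 60 minutes at 37 °C; a pH 10 stop preceded fluorescence reading at Ex 386/Em 447 nm.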
VDR inhibitor = vitamin D3 receptor (human) inhibition. P11473. VDR-SRC2-3 peptide fluorescence polarization, 2 h. Potency, µM, inactives show max response, negative = inhibition, actives largely listed as inhibitors. 400,000 tested, 0.93% active; further: on the % scale 0 is the no-effect control and ±100 the full control effect
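Two reagent solutions held at 4 deg C in the dark were dispensed, compounds pinned at 23 nl, and the mixture incubated 2 h at room temperature. Read-out: fluorescence polarization of VDR–SRC2-3 peptide binding.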
Pin1 inhibitor = blocks the human prolyl isomerase Pin1 | Potency, µM (series often up to 115 µM), for inactives: at the highest dose activity, negative = inhibition, usual class: inhibitors | 390,000 tested, 0.009% active | Pin1 FP peptide displacement, HiFluor488, 10 min | AID 504891 | Q13526; active means well fitted inhibition curve with a large enough effect in the polarisation, with a control signal flat, not every such curve was filed as active; inconclusive means small, poorly fitted or top-dose-only effect, or effect the other way, or a change in a side signal; inactive means no such curve, though single readings can be large or run the other way; the % refers to the polarisation; further: on the % scale 0 is the no-effect control and ±100 the full control effect
Target sequence (Q13526 whole entry, looked up): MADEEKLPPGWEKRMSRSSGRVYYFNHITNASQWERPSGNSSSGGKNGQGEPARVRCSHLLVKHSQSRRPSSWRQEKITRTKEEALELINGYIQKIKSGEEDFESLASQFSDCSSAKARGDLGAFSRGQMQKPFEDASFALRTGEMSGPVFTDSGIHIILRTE
PLK1 PBD inh = inhibitors of human PLK1 polo-box domain binding; 360,000 tested, 2.8% active; AID 720504; Plk1 PBD binding of FITC phosphopeptide, fluorescence polarization; Potency, µM, for the others: max response, negative = inhibition, hits mostly inhibitors; P53350; further: series mostly up to about 57 µM; on the % scale 0 is the no-effect control and ±100 the full control effect; nearly all actives have a fitted effect of over 65% in size
Active calls of the source: *; i = inactive; u = inconclusive; x = not tested or not shown; ! = a repeat was not active; [ ] = dose if it differs, or a comment. In the library only some 3.1% were active in any assay of this set; here they are far more common. Unless noted, the call rests on the fitted dose curve; in most records, active means well fitted curve in the direction sought with a large enough effect; inconclusive means small, poorly fitted or top-dose-only effect, or another doubt; inactive means no such curve, though single readings can be large; an effect the other way counts as inactive or inconclusive. Potency means the concentration at half of the fitted maximal effect.

SMILES	TDP1 inh	Tb PFK inh	S-ASM inh	VDR inhibitor	Pin1 inhibitor	PLK1 PBD inh
O=C1CC(c2ccc(O)cc2)Oc2cc(O)cc(O)c21 (centres undefined)	9%[56.1 µM]	u	-3%	1%	-2%	-11%
COc1cc(OC2CCN(C(C)=O)CC2)ccc1C(=O)N1CCC(N2C(=O)OCc3ccccc32)CC1	5%	x	x	11%	x	x
COc1ccccc1N1CCN(Cc2ccc(Br)cc2)CC1	x	-3%	3%	-2%	-2%	-7%
CC1CC(Cl)CCC1C(=O)OC(C)(C)C (centres undefined)	5%	x	x	16%	x	x
Cc1ccc(N2C(=O)NC(=O)/C(=C\c3cc(C)n(-c4sc5c(c4C#N)CCCC5)c3C)C2=O)cc1	8%	-14%	u	45µM*	u	0.6µM*
O=C1NS(=O)c2cc([N+](=O)[O-])cc([N+](=O)[O-])c21 (centres undefined)	1%	2%	1%	u	0%	24µM*
CN1CC[C@@]2(CCCN(C(=O)Oc3ccccc3)C2)C1	x	x	x	-13%	x	x
C[C@H]1CC[C@@]2(C)[C@@H](CC[C@@H]3[C@@H]2CC[C@]2(C)[C@@H](O)CC[C@@H]32)C1	5%	-2%	-27%	-14%	-6%	27µM*
O=C(Nc1cccc(C(=O)Nc2cc(C(=O)Nc3ccc([S+](=O)([O-])[O-])c4cc([S+](=O)([O-])[O-])cc(SOOO)c34)ccc2F)c1)Nc1cccc(C(=O)Nc2cc(C(=O)Nc3ccc([S+](=O)([O-])[O-])c4cc([S+](=O)([O-])[O-])cc([S+](=O)([O-])[O-])c34)ccc2F)c1	2.2µM*	x	x	40µM*	x	x
CCCC[C@@H](C)[C@@H](OC(=O)C[C@@H](CC(=O)O)C(=O)O)[C@H](C[C@@H](C)CCCCCC[C@@H](O)C[C@H](O)[C@H](C)N)OC(=O)C[C@@H](CC(=O)O)C(=O)O	4%	x	x	-17%	x	x
CN1CC[C@@]2(C)c3cc(O)ccc3N(C)C12 (some centres undefined)	-4%[56.1 µM]	x	x	u	x	x
CCOP(=S)(OCC)Oc1ccc(Cl)cc1Cl	u	x	x	50µM*	x	x
CCCCn1c(N)c(C(=O)NCc2cccs2)c2nc3ccccc3nc21	-5%	-2%	i	89µM*	2%	-10%
CNCC/C=C\c1cccnc1	-5%[56.1 µM]	x	x	0%	x	x
COC(=O)C1=C(c2ccc(S(C)(=O)=O)cc2)C[C@@H]2CC[C@H]1N2C(=O)NCc1ccc(F)cc1	x	x	-3%	-13%	-5%	2%
CCOC(=O)[C@]12Cc3ccccc3[C@H]1N(Cc1ccccc1)C(=O)c1ccccc12	x	x	3%	-3%	0%	3%
O=NN(c1ccccc1)c1ccccc1	9%	x	x	x	x	x
CCN1CCN(CC(=O)c2c(C)n(Cc3ccccc3)c3ccc(OC)cc23)CC1	5%	1%	-5%	u	-6%	21µM*
Oc1cccc(Cl)c1Cl	3%	x	x	x	x	x
CC1=NCCc2c1[nH]c1cc(O)ccc21	23%[56.1 µM]	2%	427%	13%	x	1.2µM*
CCCCCn1cc(C(=O)C(=O)N2CCOCC2)c2ccccc21	2%	-6%	2%	8%	1%	-7%
CC(=O)N1CC2CC(C1)c1cccc(=O)n1C2 (centres undefined)	12%[56.1 µM]	x	x	x	x	x
Cc1cc(C)cc(N2C(=O)NC(=O)/C(=C\c3cccn3-c3ccccc3)C2=O)c1	-2%	u	1%	-8%	-1%	2.1µM*
CCC(C)N1C(=O)NC(=O)C2(Cc3c(ccc4ccccc34)N(C)C2)C1=O (centres undefined)	8%	1%	-8%	-5%	-3%	13µM*
C/C=C(/C)C(=O)O[C@H]1C(C)=C2C([C@@H]1OC(=O)CCCCCCC)[C@@](C)(OC(C)=O)C[C@@H](OC(=O)CCC)[C@@]1(O)[C@H]2OC(=O)[C@@]1(C)O (some centres undefined)	13%[56.1 µM]	x	x	x	x	x
SMILES	TDP1 inh	Tb PFK inh	S-ASM inh	VDR inhibitor	Pin1 inhibitor	PLK1 PBD inh
O=C(CSc1nc2ccccc2c(=O)[nH]1)NCc1ccc(Cl)cc1	7%	-2%	-2%	6%	u	-8%
COc1ccc(C(=O)N2CCCC2=O)cc1	3%	-5%	0%	5%	-1%	-6%
C[CH2][Hg][S]c1ccccc1C(=O)O	15%	x	-1%	79µM*	-10%	2.7µM*
COc1ccccc1C=C1C(=O)NC(=S)NC1=O	x	x	6%	45µM*	-9%	24µM*
C#CCO	6%	x	x	x	x	x
CN1C(=O)C(=Cc2ccc(N3CCCCCC3)cc2)C(=O)N(C)C1=O	-11%	-20%	-3%	3%	u	1.5µM*
CCCCC1(C2CCCC2)Cc2cc(OCCCC(=O)O)c(Cl)c(Cl)c2C1=O (centres undefined)	8%	x	x	40µM*	x	x
CCOC(=O)[C@]12Cc3ccccc3[C@H]1N(CCC(=O)OC)C(=O)c1ccccc12	x	x	x	x	x	9.5µM*
C[C@H]1CN([C@@H](C)CO)C(=O)c2cc(NC(=O)C3CCCCC3)ccc2O[C@H]1CN(C)Cc1ccc(-c2ccccc2)cc1	3%	0%	-10%	15%	24%	-1%
C=C1[C@@H](O)C2C=CC[C@H](C)C(=O)[C@@](C)(O)C=C[C@@H](OC(C)=O)[C@@]23C(=O)N[C@H](Cc2ccccc2)[C@@H]3[C@@H]1C (some centres undefined)	-5%[56.1 µM]	x	x	1%	x	x
CC(=O)OCC1=C(C(=O)O)N2C(=O)C(NC(=O)CCCC(N)C(=O)O)C2SC1 (centres undefined)	25µM*	x	x	u	x	x
Cc1ccc(C(=O)OCC(=O)NC2CCCCC2)o1	u	-28%	4%	-3%	0%	2%
O=C(O)[C@@H]1C[C@H]2C[C@@H](CP(=O)(O)O)CC[C@H]2CN1	-7%	x	x	4%	17%	x
CCCCCn1c(N)c(C(=O)NCCN2CCOCC2)c2nc3ccccc3nc21	6%	-3%	i	-9%	15%	-11%
COc1cc(/C=C2/SC(=S)N(Cc3ccccc3)C2=O)ccc1OCC(=O)O	x	4%	u	89µM*	12%	u
CCOC(=O)c1c(-n2c(C)cc(C=C3C(=O)NC(=S)NC3=O)c2C)sc2c1CCCC2	0%	-15%	-8%	u	u	0.3µM*
CC(=O)Nc1c2sscc-2n(C)c1=O	0%	x	x	40µM*	x	x
COc1ccc(/C=C2/C(=O)N(Cc3ccco3)C(=O)N(C(C)C)C2=O)cc1	-13%	-6%	0%	u	u	3.4µM*
Cc1cccc(-n2c(O)c(C)c(=O)[nH]c2=S)c1	8%	-3%	4%	-26%	-15%	12µM*
C=CCn1c(O)c(Cc2ccc(OCC)cc2)c(=O)[nH]c1=O	x	3%	-4%	-7%	1%	-13%
